Assay results: PubChem BioAssay (NCI)
About 83,000 compounds went through this panel and 20% of them were active in at least one assay; those are over-represented in the sample as a whole.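 Growth was measured after 48 h exposure to one concentration of compound in 96-well plates. Values under 10 count as active.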 Values without a mark were called inactive. The source made the active and inactive calls.

Assays:
Assay in all cases: NCI-60 one-dose screen, 48 h (100 = growth as untreated, 0 = no growth, -100 = all killed)
[1] = system: NCI-H226 lung; settings: 10 µM
[2] = system: NCI-H322M lung; settings: 10 µM
[3] = system: HOP-62 NSCLC; settings: 10 µM
[4] = system: NCI-H522 lung; settings: 10 µM
[5] = system: A549/ATCC NSCLC; settings: 10 µM
[6] = system: COLO 205 colon; settings: 10 µM
[7] = system: DU-145 prostate; settings: 10 µM
[8] = system: K-562 leukemia; settings: 10 µM
[9] = system: SF-539 CNS; settings: 10 µM
[10] = system: M14 melanoma; settings: 10 µM
[11] = system: HCT-15 colon; settings: 10 µM
[12] = system: HT29 colon; settings: 10 µM
[13] = system: SNB-75 CNS; settings: 10 µM
[14] = system: U251 CNS; settings: 10 µM
[15] = system: PC-3 prostate; settings: 10 µM
[16] = system: LOX IMVI melanoma; settings: 10 µM
[17] = system: MOLT-4 leukemia; settings: 10 µM
[18] = system: RPMI-8226 leukemia; settings: 10 µM
[19] = system: SK-OV-3 ovarian; settings: 10 µM
[20] = system: MDA-MB-468 breast; settings: 10 µM unless noted

Structure (SMILES) | growth [1] | growth [2] [%] | growth [3] | growth [4] | growth [5] | growth [6] | growth [7] [%] | growth [8] | growth [9] | growth [10] | growth [11] | growth [12] | growth [13] | growth [14] | growth [15] | growth [16] | growth [17] [%] | growth [18] | growth [19] | growth [20]
Cc1cc(N=C2NC(=O)/C(=C/c3cc(C(C)(C)C)c(O)c(C(C)(C)C)c3)S2)n[nH]1 | 10.3% | 28.6 | 8.56% (active) | -26.1% (active) | 9.9% (active) | -9.38% (active) | 27.2 | 18.3% | 18.9% | 24.7% | 6.98% (active) | 9.22% (active) | 1.49% (active) | 6.8% (active) | 10.7% | 1.11% (active) | 11 | 1.11% (active) | -27.9% (active) | -0.214% (active)
Cn1cc(-c2nc(N)nnc2-c2c[nH]c3ccccc23)c2cc(Br)cnc21 | 0.98% (active) | 37.2 | 28.5% | -36.5% (active) | 16.4% | -75.9% (active) | 20.6 | 9.47% (active) | 8.25% (active) | 8.68% (active) | 10.2% | -27.2% (active) | 2.04% (active) | 8.89% (active) | 13.3% | 15.6% | 13.8 | 13% | 26.5% | -9.99% (active)
O=C(c1ccc(F)cc1)C(c1c[nH]c2ccccc12)c1c[nH]c2ccccc12 | 36.5% | 90.5 | 91.5% | 50.7% | 91.7% | 97.7% | 33.5 | 5.35% (active) | 88% | 74.7% | 7.29% (active) | 30.8% | 79.1% | 74.8% | 41% | -76.3% (active) | 26.6 | 18.9% | 99.9% | 23.1%
O=C(NCCN1CCOCC1)OCc1ccc2c(Cl)cc(Cl)c(O)c2n1 |  |  |  |  |  |  |  |  |  |  |  |  |  |  |  |  |  |  |  | 81.6%
O=[N+]([O-])c1cccc(-c2nnc3c(/C=C/c4ccccc4O)nc4ccccc4n23)c1 | 33.1% | 55.8 | 52.8% | 55.3% | 57.8% | 41.3% | 63 | 24.1% | 46.2% | 29.8% | 52.5% | 48.6% | 102% | 76.7% | 52.2% | 56.1% | 38.7 | 54.9% | 75.7% | 52%
O=C(CC(=O)Nc1ccc(Oc2ncnc3scc(Nc4n[nH]c(=S)s4)c23)cc1)Nc1ccc(Cl)cc1 | 67.8% | 94.5 | 89.1% | 55.2% | 83% | 88.5% | 97 | 71.3% | 91.6% | 108% | 66.9% | 106% | 87.7% | 90.4% | 74% | 69% | 60.2 | 86.8% | 77.5% | -18.5% (active)
Cc1nn2c(/C=C3/C(=O)Nc4cc(Cl)ccc43)c(-c3ccccc3)nc2s1 |  |  |  |  |  |  |  |  |  |  |  |  |  |  |  |  |  |  |  | 11%
O=C(Nc1ccc(OCC(=O)c2ccc(Cl)cc2)cc1)Nc1ccc(Cl)c(C(F)(F)F)c1 | 38% | 49.1 | 47.6% | -12.4% (active) | 24.3% | -49.4% (active) | 66.2 | 65.3% | 47.3% | 33.9% | 23.6% | 33.6% | 51.5% | 35.6% | 7.67% (active) | -37.8% (active) | 45.3 | 12.2% | 33% | 26%
Cc1nc2sc(C(=O)Nc3ccc(Cl)cc3)c(N)c2cc1C(O)c1ccccc1 (stereo not drawn) |  |  |  |  |  |  |  |  |  |  |  |  |  |  |  |  |  |  |  | -0.107% (active)
Cc1ccc2sc3c(c2c1)Oc1nc[nH]c(=O)c1C3c1cccc(F)c1 (stereo not drawn) | 80.6% | 96.7 | 98.6% | 82.8% | 98.7% | 105% | 105 | 81.7% | 99.6% | 99.4% | 92.6% | 103% | 84.2% | 97.1% | 85.7% | 107% | 97 | 88.7% | 93.5% | 78%
